PubChem BioAssay (Tox21)
Several values for one entry are separate records, joined by “and”; a condition that tells them apart may be missing. Identical values can stand only once. Some compounds were tested as several samples or in several runs, with calls that do not always agree. Activity calls are given as the source filed them. A call without a number means that no potency is given here. Unless noted, calls come from the whole dose curve; as a rule, active = well fitted curve in the direction sought with a large enough effect in the repeat runs; inconclusive = weak or mixed curves; inactive = no such curve, though single readings can be large; an effect the other way counts as inactive or inconclusive.

How the values were obtained:
[1] = qHTS assay to identify small molecule antagonists of the glucocorticoid receptor (GR) signaling pathway - cell viability counter screen (AID 720693); note: nearly all actives have a fitted effect of over 55% in size; note: potency is the fitted concentration of half-maximal effect
[2] = qHTS assay for identifying genotoxic compounds that show differential cytotoxicity against isogenic chicken DT40 cell lines with known DNA damage response pathways - wild type cell line (AID 743012); note: nearly all actives have a fitted effect of over 60% in size; note: potency is the fitted concentration of half-maximal effect
Procedure, shortened: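 Cytotoxicity in repair-proficient parental chicken DT40 cells serves as the comparator for Rad54/Ku70- and Rev3-deficient lines. Cells were exposed to compounds for 40 h at 37 C/5% CO2, and ATP-based luminescence (CellTiter-Glo) measured viability.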

[3] = qHTS assay for identifying genotoxic compounds that show differential cytotoxicity against isogenic chicken DT40 cell lines with known DNA damage response pathways - Rad54/Ku70 mutant cell line (AID 743015); note: nearly all actives have a fitted effect of over 60% in size; note: potency is the fitted concentration of half-maximal effect
[4] = qHTS assay to identify small molecule antagonists of the androgen receptor (AR) signaling pathway - cell viability counter screen (AID 743033; note: nearly all actives have a fitted effect of over 45% in size; note: potency is the fitted concentration of half-maximal effect)
[5] = qHTS assay to identify small molecule antagonists of the androgen receptor (AR) signaling pathway using the MDA cell line - cell viability counter screen (AID 743041; note: nearly all actives have a fitted effect of over 45% in size; note: potency is the fitted concentration of half-maximal effect)
Procedure, shortened: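 Compound exposure lasted 16 h at 37C in MDA-kb2 AR-luc cells stimulated with R1881. Protease-based CellTiter-Fluor reagent was applied for the final 30 min and fluorescence measured.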

[6] = qHTS assay to identify small molecule antagonists of the estrogen receptor alpha (ER-alpha) signaling pathway - cell viability counter screen (AID 743074; calls by dose curve; note: nearly all actives have a fitted effect of over 45% in size; note: potency is the fitted concentration of half-maximal effect)
[7] = target: Estrogen receptor (Homo sapiens) (UniProt P03372); experiment: qHTS assay to identify small molecule agonists of the estrogen receptor alpha (ER-alpha) signaling pathway using the BG1 cell line (AID 743079); note: nearly all actives have a fitted effect of over 20% in size; note: potency is the fitted concentration of half-maximal effect
[8] = qHTS assay to identify small molecule antagonists of the estrogen receptor alpha (ER-alpha) signaling pathway using the BG1 cell line (AID 743080; calls by dose curve;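 note: BG1 cells stimulated with 17beta-estradiol alongside compound; nearly all actives have a fitted effect of over 25% in size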; note: potency is the fitted concentration of half-maximal effect)
Procedure, shortened: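 Seeding, 24 h rest, compound transfer from DMSO, 17beta-estradiol addition, 21.5 h incubation, CellTiter-Fluor (30 min, 37 C), then ONE-Glo (30 min, room temperature): this sequence was run on BG1-Luc-4E2 reporter cells.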

[9] = qHTS assay to identify small molecule antagonists of the estrogen receptor alpha (ER-alpha) signaling pathway using the BG1 cell line - cell viability counter screen (AID 743081);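 note: compound given together with 17beta-estradiol as the ER stimulus; nearly all actives have a fitted effect of over 45% in size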; note: potency is the fitted concentration of half-maximal effect
[10] = target: Aromatase (Homo sapiens) (UniProt P11511); experiment: qHTS assay to identify aromatase inhibitors (AID 743083); note: nearly all actives have a fitted effect of over 55% in size; note: potency is the fitted concentration of half-maximal effect
[11] = qHTS assay to identify small molecule antagonists of the thyroid receptor (TR) signaling pathway - cell viability counter screen (AID 743064); note: nearly all actives have a fitted effect of over 50% in size; note: potency is the fitted concentration of half-maximal effect
Procedure, shortened: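 GH3.TRE-Luc rat pituitary cells carrying a TRE-luciferase reporter were treated with compound plus 1 nM T3 (final) for 23.5 h at 37 °C. Viability was then read in the same wells by CellTiter-Fluor fluorescence after a further 30 min.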

[12] = qHTS assay to identify small molecule antagonists of the thyroid receptor (TR) signaling pathway (AID 743065); note: nearly all actives have a fitted effect of over 55% in size; note: potency is the fitted concentration of half-maximal effect
Procedure, shortened: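 GH3.TRE-Luc rat pituitary cells (two TREs driving luciferase) were dosed with compound, then stimulated with 1 nM T3 (final) for 23.5 h at 37 C. ONE-Glo luminescence was the read-out, with CellTiter-Fluor fluorescence as the cytotoxicity counter-screen.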

[13] = system: thyroid hormone receptor (rat, GH3 cells); experiment: qHTS assay to identify small molecule agonists of the thyroid receptor (TR) signaling pathway (AID 743066; calls by dose curve)
[14] = target: Androgen receptor (Homo sapiens) (UniProt P10275); experiment: qHTS assay to identify small molecule antagonists of the androgen receptor (AR) signaling pathway (AID 743035; active = well fitted inhibition curve with a large enough effect in the signal ratio in the repeat runs, not every such curve was filed as active; inconclusive = weak or mixed curves, or effect the other way; inactive = no such curve, though single readings can be large or run the other way; the % refers to the signal ratio; note: potency is the fitted concentration of half-maximal effect)
Procedure, shortened: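 Steps: seed AR-UAS-bla GripTite HEK293 cells, incubate 4 h at 37C; pin in test compound, then add agonist R1881; incubate 16 h at 37C; add LiveBLAzer B/G FRET substrate, 2 h at room temperature; read fluorescence.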

[15] = target: Androgen receptor (Homo sapiens) (UniProt P10275); experiment: qHTS assay to identify small molecule agonists of the androgen receptor (AR) signaling pathway using the MDA cell line (AID 743040; note: nearly all actives have a fitted effect of over 20% in size)
Procedure, shortened: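 Testing was done with the MDA-kb2 AR-luc line, a human breast carcinoma stably transfected with MMTV-luciferase containing AR and GR response elements. Cells were exposed 16 h at 37C before ONE-Glo luminescence detection.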

[16] = target: Androgen receptor (Homo sapiens) (UniProt P10275); experiment: qHTS assay to identify small molecule antagonists of the androgen receptor (AR) signaling pathway using the MDA cell line (AID 743042; note: potency is the fitted concentration of half-maximal effect; nearly all actives have a fitted effect of over 55% in size)
Procedure, shortened: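 MDA-kb2 breast carcinoma cells carrying MMTV-luciferase (AR/GR responsive) were co-treated with compounds and the agonist R1881 for 16 h at 37C. Inhibition read as ONE-Glo luminescence; CellTiter-Fluor fluorescence measured in parallel for cytotoxicity.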

[17] = target: Estrogen receptor (Homo sapiens) (UniProt P03372); experiment: qHTS assay to identify small molecule agonists of the estrogen receptor alpha (ER-alpha) signaling pathway (AID 743075; calls by dose curve; note: potency is the fitted concentration of half-maximal effect)
[18] = target: Estrogen receptor (Homo sapiens) (UniProt P03372); experiment: qHTS assay to identify small molecule antagonists of the estrogen receptor alpha (ER-alpha) signaling pathway (AID 743069; active = well fitted curve in the direction sought with a large enough effect in the signal ratio in the repeat runs, not every such curve was filed as active; inconclusive = weak or mixed curves, or effect the other way; inactive = no such curve, though single readings can be large or run the other way; the % refers to the signal ratio; note: potency is the fitted concentration of half-maximal effect)
Procedure, shortened: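 In this cell-based reporter format, GripTite HEK293 cells harbouring ER-alpha-UAS-bla were grown overnight with 2% charcoal-stripped FBS, dosed with DMSO-dissolved compounds, then challenged with 17beta-estradiol. After 18 hr at 37C, beta-lactamase activity was detected by FRET fluorescence.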

[19] = target: Androgen receptor (Homo sapiens) (UniProt P10275); experiment: qHTS assay to identify small molecule agonists of the androgen receptor (AR) signaling pathway (AID 743036; active = well fitted activation curve with a large enough effect in the signal ratio in the repeat runs, with a control signal flat, not every such curve was filed as active; inconclusive = weak or mixed curves, or effect the other way; inactive = no such curve, though single readings can be large or run the other way; the % refers to the signal ratio)
Procedure, shortened: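 HEK293 cells stably carrying a UAS-driven beta-lactamase reporter (GeneBLAzer AR-UAS-bla-GripTite) were plated at 2,000 cells/well, rested 4 h at 37C, then exposed to compounds in DMSO for 16 h. LiveBLAzer B/G FRET substrate was added for 2 h at room temperature; fluorescence read.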

Androgen receptor (Homo sapiens), sequence (P10275 whole entry, looked up): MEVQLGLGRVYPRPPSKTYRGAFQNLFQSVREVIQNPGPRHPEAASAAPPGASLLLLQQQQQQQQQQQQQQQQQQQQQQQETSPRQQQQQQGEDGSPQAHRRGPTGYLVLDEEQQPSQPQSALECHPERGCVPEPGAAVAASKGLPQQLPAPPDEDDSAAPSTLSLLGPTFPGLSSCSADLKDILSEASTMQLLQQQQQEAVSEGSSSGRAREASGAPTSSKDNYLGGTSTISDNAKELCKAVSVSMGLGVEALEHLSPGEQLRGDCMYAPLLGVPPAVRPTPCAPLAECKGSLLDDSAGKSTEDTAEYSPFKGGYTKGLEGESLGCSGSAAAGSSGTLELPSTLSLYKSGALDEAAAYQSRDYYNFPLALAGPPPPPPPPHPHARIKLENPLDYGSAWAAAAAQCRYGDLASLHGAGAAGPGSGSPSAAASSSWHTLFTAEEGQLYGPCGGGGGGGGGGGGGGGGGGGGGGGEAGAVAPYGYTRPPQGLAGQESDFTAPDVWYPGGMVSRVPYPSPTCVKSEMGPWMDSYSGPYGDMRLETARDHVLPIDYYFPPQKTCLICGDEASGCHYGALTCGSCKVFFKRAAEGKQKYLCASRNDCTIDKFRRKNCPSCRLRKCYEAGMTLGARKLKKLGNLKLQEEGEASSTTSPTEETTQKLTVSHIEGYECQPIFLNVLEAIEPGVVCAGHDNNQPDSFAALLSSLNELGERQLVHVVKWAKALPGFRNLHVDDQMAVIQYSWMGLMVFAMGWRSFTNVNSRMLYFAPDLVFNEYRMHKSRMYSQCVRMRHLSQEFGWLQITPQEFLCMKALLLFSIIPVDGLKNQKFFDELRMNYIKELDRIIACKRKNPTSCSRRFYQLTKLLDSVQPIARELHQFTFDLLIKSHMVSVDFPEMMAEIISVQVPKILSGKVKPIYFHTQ
Aromatase (Homo sapiens), sequence (P11511 whole entry, looked up): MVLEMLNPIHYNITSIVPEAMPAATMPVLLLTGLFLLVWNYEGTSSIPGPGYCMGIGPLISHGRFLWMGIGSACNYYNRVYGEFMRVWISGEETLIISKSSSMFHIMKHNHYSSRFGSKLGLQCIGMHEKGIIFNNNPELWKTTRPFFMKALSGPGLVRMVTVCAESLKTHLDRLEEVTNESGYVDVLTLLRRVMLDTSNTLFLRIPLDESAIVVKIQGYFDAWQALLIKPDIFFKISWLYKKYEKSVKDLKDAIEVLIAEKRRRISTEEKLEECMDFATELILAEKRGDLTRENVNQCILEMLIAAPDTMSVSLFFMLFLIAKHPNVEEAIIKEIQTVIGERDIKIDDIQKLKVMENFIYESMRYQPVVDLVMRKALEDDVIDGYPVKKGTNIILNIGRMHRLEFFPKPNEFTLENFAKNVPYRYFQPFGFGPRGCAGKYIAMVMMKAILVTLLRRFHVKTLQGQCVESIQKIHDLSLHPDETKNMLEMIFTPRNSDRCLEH
Estrogen receptor (Homo sapiens), sequence (P03372 whole entry, looked up): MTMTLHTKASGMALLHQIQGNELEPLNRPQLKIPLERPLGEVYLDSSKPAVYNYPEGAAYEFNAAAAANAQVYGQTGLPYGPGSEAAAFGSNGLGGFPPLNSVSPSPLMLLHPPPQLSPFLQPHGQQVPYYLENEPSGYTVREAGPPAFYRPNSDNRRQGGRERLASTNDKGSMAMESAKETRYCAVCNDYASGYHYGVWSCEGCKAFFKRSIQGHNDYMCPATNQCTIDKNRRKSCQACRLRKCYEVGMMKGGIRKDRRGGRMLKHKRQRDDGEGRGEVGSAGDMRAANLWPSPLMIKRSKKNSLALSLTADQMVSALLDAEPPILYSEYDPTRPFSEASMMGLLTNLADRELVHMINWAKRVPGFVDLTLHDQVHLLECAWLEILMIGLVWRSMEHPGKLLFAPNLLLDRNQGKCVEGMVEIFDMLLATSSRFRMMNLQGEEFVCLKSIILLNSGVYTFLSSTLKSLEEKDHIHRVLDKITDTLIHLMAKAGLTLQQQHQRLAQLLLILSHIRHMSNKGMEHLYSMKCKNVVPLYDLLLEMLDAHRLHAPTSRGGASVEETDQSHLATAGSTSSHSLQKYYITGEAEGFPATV

Row | Structure (SMILES) | Potency [1] | Potency [2] | Potency [3] | Potency [4] | Potency [5] | Potency [6] | Potency [7] | Potency [8] | Potency [9] | Potency [10] | Potency [11] | Potency [12] | Potency [13] | Potency [14] | outcome [15] | Potency [16] | Potency [17] | Potency [18] | Potency [19]
1 | c1ccc2c(c1)-c1cccc3c1c-2cc1ccccc13 | inactive | inactive | inactive | inactive | inactive | inactive | inactive | inactive | inactive | inactive | – | – | – | – | – | – | – | – | –
2 | CC1=C(C=O)C(C)(C)CC=C1 | inactive | inactive | inactive | inactive | inactive | inactive | – | – | inactive | inactive | inactive | inactive | inactive | – | – | – | – | – | –
3 | CCCCCCCCCCCCc1ccccc1O | 21.6 µM (active) and 21.9 µM (active) | 12 µM (active) and 30.6 µM (active) | 12 µM (active) and 27.3 µM (active) | 24.2 µM (active) and 38.9 µM (active) | inactive | 48.3 µM (active) and 49 µM (active) | 956 nM (active) and 1.93 µM (active) | – | 67.7 µM (active) | 30.2 µM (active) and 27.3 µM (active) | 13.7 µM (active) | 13.7 µM (active) | inactive | 21.6 µM (active) | inactive | 54.5 µM (active) | 13.6 µM [inconclusive] (active) and 3.89 µM [inconclusive] (active) | – | –
4 | Cc1ccnc2c1NC(=O)c1cccnc1N2C1CC1 | inactive | inactive | inactive | inactive | inactive | inactive | – | – | inactive | inactive | inactive | inactive | inactive | – | – | – | – | – | –
5 | c1ccc2c(c1)CCCC2C1=NCCN1 (stereo not given) | inactive | inactive | inactive | inactive | inactive | inactive | inactive | inactive | inactive | inactive | inactive | inactive | inactive | – | – | – | inactive | inactive | –
6 | O=C(Cl)c1cccc(C(=O)Cl)c1 | inactive | inactive | inactive | inactive | inactive | inactive | – | – | inactive | inactive | inactive | inactive | inactive | – | – | – | – | – | –
7 | CCN(CC)C(=S)SSC(=S)N(CC)CC | inactive | 106 nM (active) and 96.9 nM (active) and 19.8 nM (active) | 106 nM (active) and 96.9 nM (active) and 68.6 nM (active) | 425 nM (active) and 138 nM (active) and 100 nM (active) | 376 nM (active) and 243 nM (active) and 222 nM (active) | inactive and 39.8 µM (active) | – | – | inactive | 168 nM (active) and 68.6 nM (active) and 55.8 nM (active) | 34.2 µM (active) | – | – | 0.123 µM (active) | inactive | 266 nM (active) and 217 nM (active) and 140 nM (active) | inactive | – | inactive
8 | CC(=O)CC(=O)Nc1ccc2[nH]c(=O)[nH]c2c1 | inactive | inactive | inactive | inactive | inactive | inactive | inactive | inactive | inactive | inactive | – | inactive | inactive | – | – | – | inactive | inactive | –
9 | O=S(=O)(O)c1ccc2nc(-c3ccccc3)[nH]c2c1 | 20.8 µM (active) | inactive and 46.2 µM (active) | 58.2 µM (active) | inactive | inactive | – | – | – | inactive | inactive | inactive | inactive | inactive | – | – | – | – | – | –
10 | Oc1c(Cl)cc(Cl)cc1Sc1cc(Cl)cc(Cl)c1O | 19.5 µM (active) and 28 µM (active) and 21.9 µM (active) | 11.9 µM (active) and 27.4 µM (active) and 17.2 µM (active) | 17.3 µM (active) [middle of 4 runs] | 6.18 µM (active) and 8.85 µM (active) and 6.16 µM (active) | 55.4 µM (active) | 21.9 µM (active) and 44.4 µM (active) and 27.5 µM (active) | – | 26.6 µM (active) and 48.6 µM (active) | inactive | 21.1 µM (active) and 15.4 µM (active) and 17.5 µM (active) | – | 8.63 µM (active) [middle of 4 runs] | inactive | – | – | – | inactive | 6.93 µM [inconclusive] (active) and 1.77 µM [inconclusive] (active) | –
11 | O=C(Oc1ccccc1)c1ccccc1O | inactive | inactive | inactive and 61.1 µM (active) | inactive | inactive | inactive | inactive | inactive | inactive | inactive | inactive | inactive | inactive | – | – | – | inactive | inactive | –
